p53ts 39C tox – kills p53ts cells at the nonpermissive temperature; 1.5% of 130,000 active; H1299-p53A138V viability at 39C, ATP luminescence, 24 h; Potency, µM (titrated, usually from 46.1 µM), without a hit: top-dose activity change, negative = cell killing, hits mostly cytotoxic; further: potency means the concentration at half of the fitted maximal effect; on the % scale 0 is the no-effect control and ±100 the full control effect; nearly all actives have a fitted effect of over 55% in size
IkB signaling – suppresses IkB signaling in ABC-DLBCL reporter cells; Potency, µM (titrated, usually from 57.1 µM), for inactives: top-dose IkBa stabilization activation; ABC-DLBCL IkBa-CBG/CBR dual luciferase ratio, 4 h; response scale: scaled: untreated 0%, proteasome inhibitor 100%; 0.04% of 110,000 active; active means well fitted curve in the direction sought with a large enough effect in the signal ratio, not every such curve was filed as active; inconclusive means small, poorly fitted or top-dose-only effect, or a change in a side signal; the % refers to the signal ratio;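 further: potency means the concentration at half of the fitted maximal effect; the direction sought is a rising ratio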
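Curves were fitted separately to fusion (green), unfused (red) and ratio luminescence, then classed by r2, magnitude and activity. Cells: OCI-Ly3, 4 h compound plus doxycycline at 37C; 10 uM MG-132 defined full response.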
IMPase cell inh – IMPase inhibition in cells; CHO-M1 cells, IP1 accumulation, HTRF TR-FRET ratio; AID 901; inhibition (IP1 accumulation), % at 46.1 µM; 120,000 tested, under 10 active; P97697; active means well fitted curve in the direction sought with a large enough effect in the signal ratio, not every such curve was filed as active; inconclusive means small, poorly fitted or top-dose-only effect, or a change in a side signal; inactive means no such curve, though single readings can be large or run the other way; the % refers to the signal ratio;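 further: cells stimulated with carbachol in lithium chloride buffer; plate controls were DMSO basal wells for no effect and reference inhibitor wells for full effect; higher means more IMPase inhibition seen as more IP1 and lower FRET ratio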
Target sequence (P97697 whole entry, looked up): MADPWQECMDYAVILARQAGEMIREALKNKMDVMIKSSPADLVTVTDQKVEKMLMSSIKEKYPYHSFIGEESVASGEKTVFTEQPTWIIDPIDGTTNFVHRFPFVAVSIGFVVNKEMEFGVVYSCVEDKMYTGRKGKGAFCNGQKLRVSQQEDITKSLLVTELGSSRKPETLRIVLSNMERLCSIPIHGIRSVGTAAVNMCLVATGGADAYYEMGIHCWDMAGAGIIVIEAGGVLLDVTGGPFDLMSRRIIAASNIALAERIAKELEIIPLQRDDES
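Cellular IMPase inhibition is scored as a rise in cytosolic IP1, detected by competitive TR-FRET between d2-labelled IP1 and a europium anti-IP1 antibody. M1-expressing CHO cells were stimulated with carbachol for 30 min at 37C, with lithium (50 mM LiCl) present in the buffer.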
Hsp90 Hop PPI – changes Hsp90-Hop TPR2A binding signal, up or down | AlphaScreen TPR2A-His6 binding biotin-Hsp90 C-terminal peptide | Potency, µM (series often up to 57 µM), for inactives: at the highest dose activity change, negative = inhibition | 0.44% of 71,000 active | AID 595; active means well fitted curve in either direction with a large enough effect; inconclusive means small, poorly fitted or top-dose-only effect, or another doubt; further: potency means the concentration at half of the fitted maximal effect; on the % scale 0 is the no-effect control and ±100 the full control effect
FLuc inh – inhibitors of firefly luciferase; P08659; purified firefly luciferase, luminescence, 8 min; Potency, µM (top dose mostly 57.1 µM), inactives show at the highest dose activity change, negative = inhibition, usual class: inhibitors; 2.2% of 72,000 active; AID 411; further: potency means the concentration at half of the fitted maximal effect; on the % scale 0 is the no-effect control and ±100 the full control effect; nearly all actives have a fitted effect of over 40% in size
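Here, luciferase activity is measured as luminescence following an 8 min room-temperature reaction at 10 uM ATP, pH 7.2. Every library sample is titrated.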
p53ts 32C tox – cytotoxicity in p53ts cells at permissive temperature. Potency, µM (series often up to 46.1 µM), for the others: at the top dose activity change, negative = cytotoxicity, actives largely listed as cytotoxic. AID 924. H1299-p53A138V at 32C, ATP luminescence viability, 24 h. 0.93% of 130,000 active;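 further: potency means the concentration at half of the fitted maximal effect; 0% = DMSO and -100% = full killing by reference compound; nearly all actives have a fitted effect of over 55% in size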
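ATP-content luminescence (ATPlite) read-out after 24 h compound exposure at 32C in H1299-p53A138V cells (600/well). Tested up to 46 uM. Normalized to DMSO (0%) and 100 uM tamoxifen (100% killing); Hill-fit AC50.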
* marks the source's active call; other numbers are inactive results; ? = inconclusive; nt = no result given; ! = a repeat was not active; [ ] = another dose, or the depositor's remark. The sample as a whole holds a higher share of hits than the screen did. Unless noted, the call rests on the fitted dose curve; in most records, active means well fitted curve in the direction sought with a large enough effect; inconclusive means small, poorly fitted or top-dose-only effect, or another doubt; inactive means no such curve, though single readings can be large; an effect the other way counts as inactive or inconclusive.

SMILES	p53ts 39C tox	IkB signaling	IMPase cell inh	Hsp90 Hop PPI	FLuc inh	p53ts 32C tox
Cc1cc(C)c(C#N)c(SCC(=O)OC2CCCCC2)n1	-1%	?	13	32µM*	-2%	-12%
O=C(Nc1ccc(N2CCCCC2)cc1)c1ccc(F)cc1	?	1%	-8	-8%	4µM*	7.9µM*
O=c1c(-c2cccs2)nc2cnc(N3CCOCC3)nc2n1-c1ccccc1	-8%	-2%[11.4 µM]	nt	3.2µM*	0%[11.4 µM]	-10%
c1ccc(-c2nc3ccccc3o2)nc1	?	-1%	-1	-10%	-26%	?
COc1cccc(-c2cc(C(=O)N3CCCCC3C)no2)c1 (stereo not given)	?	1%	7	?	20µM*	?
CCC(Cc1ccccc1)NC(=O)Cn1ncc2c3ccccc3n(Cc3ccc(F)cc3)c2c1=O (stereo not given)	10µM*	-2%	nt	nt	nt	?
CCc1ccc(NC(=O)Cn2c(=O)n(CCC(=O)NCCc3ccc(Cl)cc3)c(=O)c3ccccc32)cc1	0%	4%	nt	nt	nt	7%
O=C(OCC1CO1)C1CCCCC1C(=O)OCC1CO1 (stereo not given)	32µM*	3%	nt	1%	nt	3%[1.84 µM]
O=c1c(-c2cccs2)nc2cnc(N3CCNCC3)nc2n1Cc1cccs1	?	-3%[11.4 µM]	nt	?	0%[11.4 µM]	?
Cc1oc2ccc(O)c(CN(C)Cc3ccccc3)c2c1C(=O)Nc1cccc(Cl)c1C	-21%	?	nt	nt	nt	-6%
O=C(Nc1ccc(NC(=O)C23CC4CC(CC(C4)C2)C3)cn1)c1ccco1	-17%	0%	-18	1%	-21%	-7%
COc1ccc(-c2nc3c(Br)c(N)c(Br)cc3o2)cc1	nt	nt	6	nt	2.5µM*	nt
CCc1ccccc1N1CC(c2nnc(NC(=O)c3ccco3)s2)CC1=O (stereo not given)	8%	0%	nt	nt	nt	3%
Cc1cccc(C(=O)Nc2ccc(C(=O)OCc3cc(=O)n4nc(CC(C)C)sc4n3)cc2)c1	4%	0%	nt	nt	nt	-8%
Cc1ccc(C(=O)/C=C/Nc2ccccc2C(N)=O)cc1	nt	nt	1	nt	nt	nt
CS[C@@H](CC(=O)O)C(=O)O	1%[9.22 µM]	-1%[11.4 µM]	nt	-4%[11 µM]	1%[11.4 µM]	-2%[9.22 µM]
O=C(Nc1ccc2c(c1)nc1n2CCOC1)c1ccco1	?	?	-16	-3%	16µM*	7.9µM*
Cc1cccc(/N=C/c2c(O)[nH]c3ccccc23)n1	?	9%	6	-6%	4µM*	?
O=S1(=O)C=C(Sc2nc3ccccc3s2)c2ccccc21	?	?	15	-10%	13µM*	13µM*
O=C(Nc1ccc2c(c1)OCCO2)c1ccc(CN2CCOCC2)cc1	?	4%	-3	-4%	16µM*	?
O=C(NCCCN1CCN(c2ccc(F)cc2)CC1)c1cnn(-c2ccc(F)cc2)c1-n1cccc1	-6%	?	nt	nt	nt	2%
COc1ccc(C(=O)O/N=C(\C)c2ccccc2)cc1	nt	nt	-12	nt	nt	nt
Cc1c(N=C/C=C/c2ccccc2)cnn1C	-2%	0%	4	-7%	16µM*	7%
CC1(C)CC(=O)C2=C(C1)OC1=C(C(=O)CC(C)(C)C1)C2c1ccc(O)cc1O	145%	?	11	-7%[11 µM]	-24%	25µM*
CCc1ccc(NC(=O)Cn2ccn(-c3ccc(C)c(C)c3)c(=O)c2=O)cc1	11%	-2%	nt	nt	nt	6%
CCOCc1cc(CN2CCN(c3cccc(C(F)(F)F)c3)CC2)c(O)c2ncccc12	?	?	nt	nt	nt	-2%
O=C(c1ccc(OCCN2CCCCC2)cc1)c1c(-c2ccc(O)cc2)sc2cc(O)ccc12	25µM*!	3%[25.6 µM]	9[20.6 µM]	-10%[26 µM]	3%[25.5 µM]	20µM*!
Nc1ccc(CCNc2ncnc3c2ncn3[C@@H]2O[C@@H](CO)[C@H](O)[C@@H]2O)cc1	11%	?	-6	-11%	0%	16%
CCCN(CCC)CCCNC(=O)c1cc2c(-c3ccc(Cl)cc3)nn(C)c2s1	13µM*	?	nt	nt	nt	-10%
O=C(/C=C/c1ccc2c(c1)OCO2)c1cccs1	20µM*	nt	9	nt	nt	16µM*

Bioassay records deposited in PubChem by National Center for Advancing Translational Sciences (NCATS).
